Laboratory results reported in PubChem BioAssay AID1851 (National Center for Advancing Translational Sciences (NCATS), 2009).
The whole screen tested about 16,000 compounds, of which about 5,700 (36%) were called active. Roughly 24% stayed inconclusive and do not appear here. Calls come from the whole dose curve; as a rule, active = well fitted curve in the direction sought with a large enough effect; inconclusive = small, poorly fitted or top-dose-only effect, or effect the other way; inactive = no such curve, though single readings can be large or run the other way. This is one part of the list.

biological target: Cytochrome P450 1A2 (Homo sapiens) (UniProt P05177); assay: Cytochrome panel assay with activity outcomes; settings: recombinant CYP, pro-luciferin dealkylation, luminescence, p450-cyp1a2; series mostly up to 57.1 µM
% is set by controls: 0 for no effect and ±100 for the full control effect.

Cytochrome P450 1A2 (Homo sapiens), sequence (P05177 whole entry, looked up): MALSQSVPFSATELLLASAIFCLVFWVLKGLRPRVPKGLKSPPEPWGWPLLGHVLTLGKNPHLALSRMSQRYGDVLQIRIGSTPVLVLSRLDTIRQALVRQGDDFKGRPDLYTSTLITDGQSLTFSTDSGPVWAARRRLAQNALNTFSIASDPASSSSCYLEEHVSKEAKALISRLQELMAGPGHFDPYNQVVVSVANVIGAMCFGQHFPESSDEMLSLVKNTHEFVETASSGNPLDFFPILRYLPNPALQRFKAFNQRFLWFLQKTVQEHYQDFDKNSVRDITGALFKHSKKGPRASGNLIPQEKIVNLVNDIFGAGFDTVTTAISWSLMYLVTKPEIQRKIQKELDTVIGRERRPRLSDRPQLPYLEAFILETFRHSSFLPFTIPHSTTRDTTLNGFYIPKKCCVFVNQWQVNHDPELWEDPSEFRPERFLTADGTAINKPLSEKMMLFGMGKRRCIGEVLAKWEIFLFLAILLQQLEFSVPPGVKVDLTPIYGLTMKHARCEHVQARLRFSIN

SMILES | AC50 | activity, negative = inhibition
N#Cc1c(-c2ccc(Cl)cc2)nc2n(c1=O)CCCS2 | 1410 nM (active) | 
O=C(NC1CCCc2ccccc21)C1CCN(S(=O)(=O)N2CCCCCC2)CC1 (configuration not stated) | inactive | 
CCOC(=O)c1sc(C)c(C(=O)NCC(C)(C)CN(C)C)c1N | inactive | 
COC(=O)N1CCC2(CCN(C(=O)Nc3cccc(F)c3)CC2)CC1 | 12600 nM (active) | 
Clc1ccccc1-c1nc(NCc2cccs2)c2ccccc2n1 | 1000 nM (active) | 
COc1ccc(/C=C2\OC(=O)c3c(OC)cccc32)cc1OC | 3160 nM (active) | 
CNc1cc(NS(=O)(=O)c2ccc(N)cc2)nc(NC)n1 | inactive | 
Cc1cc2c(nc1C)CCCCN2C[C@H](O)CN1CCCc2nc(-c3ccc(Br)cc3)ccc21 |  | -8.63% [at 11.4 µM] (inactive)
COc1ccc(-c2csc(NC(=O)Cn3nc(C)cc3C)n2)cc1 | 3160 nM (active) | 
CNc1cc(CSC)nc(SCc2ccc(Cl)c(Cl)c2)n1 | 4470 nM (active) | 
Cc1cccc(CSCCNC(=O)c2ccc(N(C)S(=O)(=O)c3ccccc3)cc2)c1 | inactive | 
CN(c1ccccc1)c1ccc(/C=c2\s/c(=C(/C#N)C(=O)C(C)(C)C)n(Cc3ccco3)c2=O)cc1 | inactive | 
CCOC(=O)N1CCC(NC(=O)CCC(=O)N2CC(C)Oc3ccc(C)cc32)CC1 (configuration not stated) | inactive | 
O=C(O)CSc1ccn(Cc2ccccc2)c1 |  | -14.3% [at 11.4 µM] (inactive)
OC[C@@H]1O[C@@H](n2cnc3cncnc32)[C@@H](O)[C@H]1O | inactive | 
CO[C@H]1COC(=O)[C@@H](C)COC(=O)[C@@H](COCc2ccccc2)NC(=O)C/C=C\[C@H]1C |  | 3.03% [at 11.4 µM] (inactive)
COc1cc(CNC2CCCC2)cc(Cl)c1OCc1ccccc1Cl | 708 nM (active) | 
Cc1ccc(NC(=O)NNC(=O)Cn2nc(-c3ccccc3)c(-c3ccccc3)c(C#N)c2=O)cc1 | inactive | 
Cc1cccc(NC(=S)N/N=C/c2ccc([N+](=O)[O-])s2)c1 | 1410 nM (active) | 
O=C(OCc1ccccn1)c1ccc(COc2ccccc2Cl)o1 | 7080 nM (active) | 
Cc1ccc(C)n1NC(=O)c1ccccc1 | inactive | 
CCCNC(=O)OC[C@H]1O[C@@H](CCO/N=C2/[C@H]3O[C@@H]3[C@@H](O)[C@H]3[C@H]2CCn2c(=O)n(-c4ccccc4)c(=O)n23)C=C[C@@H]1Oc1ccc(OC)cc1 |  | -12.7% [at 11.4 µM] (inactive)
O=C(N/N=C/c1ccc(Br)s1)c1ccccc1[N+](=O)[O-] | 14100 nM (active) | 
CC(=C\C(=O)O)/C(=C/c1ccccc1)C(=O)O | inactive | 
CO[C@]1(NC(=O)Cc2cccs2)C(=O)N2C(C(=O)O)=C(COC(N)=O)CS[C@H]21 |  | 1.9% [at 25.6 µM] (inactive)
O=C1C[C@H]2C(=O)[C@@H]1[C@@H](C(=O)O)[C@H]2C(=O)O |  | -11% [at 11.4 µM] (inactive)
COc1cccc(-c2nc(NCCNC(C)=O)c3ccccc3n2)c1 | 2510 nM (active) | 
